Reference: PubChem BioAssay (Tox21)
Inconclusive results are not listed. Calls of active or inactive are those of the source. Unless noted, the call rests on the fitted dose curve; in most records, active means well fitted curve in the direction sought with a large enough effect in the repeat runs; inconclusive means weak or mixed curves; inactive means no such curve, though single readings can be large; an effect the other way counts as inactive or inconclusive.

Assays:
[1] = target: Thyrotropin receptor (Homo sapiens) (UniProt P16473); experiment: qHTS assay to identify small molecule agonists of the thyroid stimulating hormone receptor (TSHR) signaling pathway (AID 1224843; calls by dose curve; further: nearly all actives have a fitted effect of over 45% in size)
Chain of Thyrotropin receptor (Homo sapiens) (P16473 whole entry, looked up): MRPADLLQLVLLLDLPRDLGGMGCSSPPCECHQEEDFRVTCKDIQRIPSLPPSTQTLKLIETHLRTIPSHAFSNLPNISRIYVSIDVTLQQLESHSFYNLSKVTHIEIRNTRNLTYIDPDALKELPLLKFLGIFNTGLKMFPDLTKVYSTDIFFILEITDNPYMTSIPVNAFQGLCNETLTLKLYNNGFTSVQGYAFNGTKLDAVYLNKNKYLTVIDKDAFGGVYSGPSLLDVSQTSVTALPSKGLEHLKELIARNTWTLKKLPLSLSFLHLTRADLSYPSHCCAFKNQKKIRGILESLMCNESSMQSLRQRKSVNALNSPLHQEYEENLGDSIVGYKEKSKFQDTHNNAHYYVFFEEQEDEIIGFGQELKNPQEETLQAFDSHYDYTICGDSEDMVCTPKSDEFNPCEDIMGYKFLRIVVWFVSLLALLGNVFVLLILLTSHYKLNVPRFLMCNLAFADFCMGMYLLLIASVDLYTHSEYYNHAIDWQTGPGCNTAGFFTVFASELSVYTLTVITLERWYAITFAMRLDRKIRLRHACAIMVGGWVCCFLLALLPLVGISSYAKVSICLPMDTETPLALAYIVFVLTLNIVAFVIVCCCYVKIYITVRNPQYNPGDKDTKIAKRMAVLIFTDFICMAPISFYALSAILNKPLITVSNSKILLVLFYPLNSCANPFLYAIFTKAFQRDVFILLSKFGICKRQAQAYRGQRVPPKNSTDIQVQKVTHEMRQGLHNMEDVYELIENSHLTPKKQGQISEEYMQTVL
Summary of the method: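 Agonist-mode screen: TSHR HEK293 cells received test chemicals for half an hour at room temperature, then HTRF cAMP detection reagents for one hour prior to fluorescence measurement. Each chemical ran as a 15-concentration series, triplicated.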

[2] = qHTS assay to identify small molecule agonists of the hypoxia (HIF-1) signaling pathway - cell viability counter screen (AID 1224844; calls by dose curve; further: nearly all actives have a fitted effect of over 50% in size; further: potency means the concentration at half of the fitted maximal effect)
Summary of the method: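 HRE-bla ME-180; 0.5% dFBS; cpd 17 h, 37C, 5% CO2; CellTiter-Glo lum., 30 min RT, post-FRET read, same wells.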

[3] = qHTS assay to identify small molecule agonists of the hypoxia (HIF-1) signaling pathway (AID 1224846; active means well fitted activation curve with a large enough effect in the signal ratio in the repeat runs, not every such curve was filed as active; the % refers to the signal ratio)
Summary of the method: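 Reporter induction in HRE-bla ME-180 cells is taken as agonism: cells sit 5 hrs after plating, receive compounds or DMSO only, incubate 17 hrs at 37C under 5% CO2, and are loaded with CCF4-AM for beta-lactamase FRET measurement.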

[4] = qHTS assay to identify small molecule agonists of H2AX - cell viability counter screen (AID 1224847; calls by dose curve; further: top concentration of the series differs between compounds; nearly all actives have a fitted effect of over 30% in size)
Summary of the method: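 Wild-type CHO-K1 cells (10% FBS medium) were plated overnight at 37C, exposed to compounds at 15 concentrations for 3 hr at 37C (0.76% DMSO final), and viability was read as CellTiter-Glo luminescence after 30 min at room temperature.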

[5] = qHTS RealTime-Glo MT Cell Viability Assay in HepG2 cells - 24 hour (AID 1224867); further: nearly all actives have a fitted effect of over 50% in size; further: potency means the concentration at half of the fitted maximal effect
Summary of the method: (§1)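 Real-time, nonlytic viability: 600 HepG2 cells/well mixed with NanoLuc enzyme plus prosubstrate; 5 h settle, compound (DMSO) added by pintool; luminescence monitored over 40 h at 37 C.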

[6] = qHTS RealTime-Glo MT Cell Viability Assay in HEK293 cells - 32 hour (AID 1224868); further: nearly all actives have a fitted effect of over 50% in size; further: potency means the concentration at half of the fitted maximal effect
Summary of the method: (§2)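 Cells + reagent dispensed (600 cells/well, HEK293) → 5 h at 37 C/5% CO2 → 23 nL compound in DMSO pinned → 40 h at 37 C → luminescence read at 0, 8, 16, 24, 32, 40 h.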

[7] = A CellTox Green Cytotoxicity Assay to monitor cytotoxicity in HEK293 cells - 0 hour (AID 1224869); further: nearly all actives have a fitted effect of over 50% in size
Summary of the method: (§3)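 Tox21 screen in HEK293: membrane-impermeant cyanine dye fluoresces on binding dead-cell DNA; compound pinned 5 h post-seeding, plates held at 37 C, signal read repeatedly through 40 h.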

[8] = qHTS RealTime-Glo MT Cell Viability Assay in HepG2 cells - 40 hour (AID 1224870); further: nearly all actives have a fitted effect of over 50% in size; further: potency means the concentration at half of the fitted maximal effect
Summary of the method: (§4)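 HepG2 cells (600/well) mixed with RealTime-Glo MT reagent, settled 5 h at 37 C/5% CO2 before compound addition. Nonlytic NanoLuc luminescence from viable-cell prosubstrate reduction read repeatedly during 40 h treatment at 37 C.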

[9] = qHTS RealTime-Glo MT Cell Viability Assay in HEK293 cells - 16 hour (AID 1224872); further: nearly all actives have a fitted effect of over 50% in size; further: potency means the concentration at half of the fitted maximal effect
Summary of the method: as §2

[10] = qHTS RealTime-Glo MT Cell Viability Assay in HepG2 cells - 8 hour (AID 1224873); further: nearly all actives have a fitted effect of over 55% in size
Summary of the method: as §4

[11] = qHTS RealTime-Glo MT Cell Viability Assay in HEK293 cells - 40 hour (AID 1224874); conditions: RealTime-Glo luminescence; max response: active compounds read low; further: nearly all actives have a fitted effect of over 50% in size; further: potency means the concentration at half of the fitted maximal effect
Summary of the method: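 HEK293 + NanoLuc + prosubstrate, 600 cells/well; 5 h, 37 C/5% CO2; compound 23 nL in DMSO by pintool; 37 C; luminescence read at 0, 8, 16, 24, 32 and 40 h time points.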

[12] = A CellTox Green Cytotoxicity Assay to monitor cytotoxicity in HEK293 cells - 24 hour (AID 1224875); further: nearly all actives have a fitted effect of over 45% in size
Summary of the method: as §3

[13] = A CellTox Green Cytotoxicity Assay to monitor cytotoxicity in HepG2 cells - 16 hour (AID 1224876); further: nearly all actives have a fitted effect of over 45% in size
Summary of the method: (§5)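 Measurements at 0, 8, 16, 24, 32 and 40 h of treatment captured CellTox Green fluorescence in HepG2 cells that had been co-plated with reagent and preincubated 5 h at 37 C/5% CO2.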

[14] = qHTS RealTime-Glo MT Cell Viability Assay in HepG2 cells - 32 hour (AID 1224877); further: nearly all actives have a fitted effect of over 55% in size; further: potency means the concentration at half of the fitted maximal effect
Summary of the method: as §1

[15] = A CellTox Green Cytotoxicity Assay to monitor cytotoxicity in HepG2 cells - 24 hour (AID 1224878); further: nearly all actives have a fitted effect of over 45% in size; further: potency means the concentration at half of the fitted maximal effect
Summary of the method: as §5

[16] = A CellTox Green Cytotoxicity Assay to monitor cytotoxicity in HepG2 cells - 40 hour (AID 1224879); further: nearly all actives have a fitted effect of over 40% in size; further: potency means the concentration at half of the fitted maximal effect
Summary of the method: as §5

[17] = qHTS assay to identify small molecule agonists of H2AX (AID 1224845; active means well fitted activation curve with a large enough effect in the signal ratio in the repeat runs, not every such curve was filed as active; the % refers to the signal ratio)
Summary of the method: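 Wild-type CHO-K1 cells, plated overnight, exposed 3hr at 37C to 15 concentrations (0.76% DMSO final). Lysed, then HTRF anti-pH2AX (S139) cryptate and anti-H2AX-d2 antibodies, 24 hr room temperature; 665/620 nm emission read.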

[18] = qHTS assay to identify small molecule agonists of the estrogen related receptor (ERR) signaling pathway from Tox21 library (AID 1224849; calls by dose curve; further: nearly all actives have a fitted effect of over 15% in size); conditions: ERR reporter cell line, ONE-Glo luciferase, 18 h; at 92.4 µM (top of the series) unless noted
Summary of the method: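 Tox21 compounds tested for ERR agonism in an NTP reporter cell line: 18 h treatment at 37 C, then ONE-Glo luminescence.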

[19] = A CellTox Green Cytotoxicity Assay to monitor cytotoxicity in HEK293 cells - 40 hour (AID 1224871); further: nearly all actives have a fitted effect of over 45% in size
Summary of the method: as §3

[20] = qHTS assay to identify small molecule antagonists of the estrogen related receptor (ERR) signaling pathway from Tox21 library (AID 1224848); further: nearly all actives have a fitted effect of over 50% in size; further: potency means the concentration at half of the fitted maximal effect
Summary of the method: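 Quantitative high-throughput format: ERR reporter cells (2,000/well) pre-incubated 6 h, treated 18 h at 37 C with compounds in DMSO alongside positive and negative controls, then read by ONE-Glo luminescence.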
On the % scale 0 is the no-effect control and ±100 the full control effect.

O=C(O)c1ccc(CO)o1
inactive: Potency [1] | Potency [2] | outcome [3] | Potency [4] | Potency [5] | Potency [6] | Potency [7] | Potency [8] | Potency [9] | Potency [10] | max response [11] -0.778% | Potency [12] | Potency [13] | Potency [14] | Potency [15] | Potency [16]

O=C(O)c1cccc(O)c1
inactive: Potency [1] | Potency [2] | outcome [3] | Potency [4] | Potency [5] | Potency [6] | Potency [7] | Potency [8] | Potency [9] | Potency [10] | Potency [12] | Potency [13] | Potency [14] | Potency [15] | Potency [16]

COCCOC
inactive: Potency [1] | outcome [3] | Potency [7] | Potency [8] | Potency [10] | Potency [12] | Potency [13] | Potency [14] | Potency [15] | Potency [16]
active: Potency [2] 4.67 µM | Potency [6] 0.74 µM | Potency [9] 0.932 µM | Potency [11] 0.83 µM

COc1cc2c(N3CCN(C(=O)Nc4ccc(OC(C)C)cc4)CC3)ncnc2cc1OCCCN1CCCCC1
inactive: Potency [1] | Potency [17] | outcome [3] | Potency [4] | activity change, positive = activation [18] -32.4% [at 42.5 µM] | Potency [5] | Potency [7] | Potency [10] | Potency [13] | Potency [14]
active: Potency [6] 9.52 µM | Potency [11] 9.52 µM | Potency [16] 26.8 µM

CCOC(=O)OCC
inactive: Potency [1] | Potency [2] | outcome [3] | Potency [4] | Potency [5] | Potency [6] | Potency [7] | Potency [8] | Potency [19] | Potency [9] | Potency [10] | max response [11] 7.38% | Potency [12] | Potency [13] | Potency [14] | Potency [15] | Potency [16]

CCC(Cc1ccccc1)(C(=O)c1ccc(N2CCOCC2)cc1)N(C)C (stereo not given)
active: Potency [20] 17.2 µM
inactive: Potency [1] | Potency [2] | outcome [3] | activity change, positive = activation [18] -33.5% | Potency [7] | Potency [8] | Potency [10] | Potency [12] | Potency [13] | Potency [14] | Potency [15] | Potency [16]

CN(C)CCOC1=Cc2ccccc2Sc2ccc(Cl)cc21
inactive: Potency [1] | Potency [17] | outcome [3] | Potency [4] | activity change, positive = activation [18] -11.9% [at 42.5 µM] | Potency [6] | Potency [7] | Potency [9] | Potency [10] | max response [11] -22.7% | Potency [12]
active: Potency [14] 21.3 µM | Potency [15] 23.9 µM | Potency [16] 23.9 µM

CCOC(=O)/C=C/C(=O)O
inactive: Potency [1] | Potency [2] | outcome [3] | Potency [4] | Potency [6] | Potency [7] | Potency [8] | Potency [19] | Potency [9] | Potency [10] | Potency [12] | Potency [13] | Potency [14] | Potency [15] | Potency [16]

O=C(O)C(Cc1cc(I)c(O)c(I)c1)c1ccccc1 (stereo not given)
inactive: Potency [1] | Potency [2] | Potency [5] | Potency [6] | Potency [7] | Potency [8] | Potency [19] | Potency [9] | Potency [10] | max response [11] 0.775% | Potency [12] | Potency [13] | Potency [15] | Potency [16]

CC(=O)[C@H]1CC[C@H]2[C@@H]3C=CC4=CC(=O)CC[C@@]4(C)[C@@H]3CC[C@]12C
inactive: Potency [1] | Potency [2] | outcome [3] | Potency [5] | Potency [7] | Potency [8] | Potency [19] | Potency [9] | Potency [10] | Potency [12] | Potency [13] | Potency [15] | Potency [16]

O=C(N[C@@H](c1ccccc1)[C@@H]1CCCCN1)c1cccc(C(F)(F)F)c1Cl
inactive: Potency [1] | Potency [2] | outcome [3] | Potency [7] | Potency [10]
active: Potency [20] 30.6 µM | Potency [5] 43.6 µM | Potency [6] 24.5 µM | Potency [8] 43.6 µM | Potency [11] 24.5 µM | Potency [16] 34.7 µM

C=CCNc1nc(NCC=C)nc(N2CCN(C(c3ccc(F)cc3)c3ccc(F)cc3)CC2)n1
inactive: Potency [1] | Potency [2] | outcome [3] | Potency [5] | Potency [6] | Potency [7] | Potency [8] | Potency [19] | Potency [9] | Potency [10] | max response [11] -23.1% | Potency [12] | Potency [13] | Potency [14] | Potency [15] | Potency [16]

CC(CCc1ccc2c(c1)OCO2)NN (stereo not given)
inactive: Potency [1] | Potency [2] | outcome [3] | Potency [5] | Potency [6] | Potency [7] | Potency [8] | Potency [19] | Potency [9] | Potency [10] | max response [11] 6.86% | Potency [13] | Potency [14] | Potency [15] | Potency [16]

O=C(CCCN1CCN(c2ccc(F)cc2)CC1)NC1c2ccccc2CSc2ccccc21 (stereo not given)
inactive: Potency [1] | Potency [2] | outcome [3] | Potency [7] | Potency [19] | Potency [12]
active: Potency [6] 19 µM | Potency [9] 19 µM | Potency [11] 16.9 µM | Potency [14] 23.9 µM | Potency [15] 23.9 µM | Potency [16] 23.9 µM

C=CC(C)(C)CC(=O)OC
inactive: Potency [1] | outcome [3] | Potency [4] | Potency [5] | Potency [7] | Potency [8] | Potency [19] | Potency [10] | Potency [13] | Potency [14] | Potency [15] | Potency [16]
active: Potency [2] 12.3 µM | Potency [6] 1.38 µM | Potency [9] 1.38 µM | Potency [11] 1.55 µM

Nc1ccc(Cl)cc1[N+](=O)[O-]
inactive: Potency [1] | Potency [2] | outcome [3] | Potency [20] | activity change, positive = activation [18] -0.746% | Potency [5] | Potency [6] | Potency [7] | Potency [8] | Potency [19] | Potency [9] | Potency [10] | max response [11] 2.66% | Potency [13] | Potency [15] | Potency [16]
